We go through four compounds from PubChem BioAssay.

A short description of test [1]: small molecules captured by biotinylated probe aFSTL3 – biochemical, small-molecule microarray, fluorescence 635/667, stem cell growth factor project, primary screen (AID 1064).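 Also: measures binding of the biotinylated anti-FSTL3 antibody to printed compounds.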 The note with it: higher = more signal.
The nature of test [2]: binders from COS7 lysate, DM2A8 probe, primary screen, torsin A project, cell lysate, small-molecule microarray, fluorescence 635/667 (AID 1065). The note with it: higher = more signal, COS7 lysate expressing mutant human TOR1A.
Test [3] in a line: small molecules captured by biotinylated probe aFGF2 – biochemical, small-molecule microarray, fluorescence 635/667, stem cell growth factor project, primary screen (AID 1067).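 Also: measures binding of biotinylated aFGF2 protein to printed compounds on slides; z-score merges feature fluorescence and signal-to-noise across triplicate slides.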 The note with it: higher = more signal.
Test [4] can be described thus: small molecules captured by biotinylated probe aFGF10 – biochemical, small-molecule microarray, fluorescence 635/667, stem cell growth factor project, primary screen (AID 1071).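 Also: score merges 667 nm spot intensity and signal to noise from triplicate slides.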 The note with it: higher = more signal.
In test [5] the target is Neurogenic locus notch homolog protein 2 (Homo sapiens) (UniProt Q04721). Kind of test: small molecules binding Notch2 protein – biochemical, small-molecule microarray, 635 nm fluorescence, stem cell growth factors, primary screen (AID 1073). The note with it: higher = more signal.
The target of test [6] is Pro-neuregulin-1, membrane-bound isoform (Homo sapiens) (UniProt Q02297). Briefly: small molecules binding neuregulin-1 protein – biochemical, small-molecule microarray, fluorescence 635/667, psychiatric disease protein project, primary screen (AID 1075).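 Also: score combines 667 nm spot fluorescence with signal to noise.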 Particulars: NRG1 binding, 635 nm fluorescence, higher = more signal.
Test [7] deals with Neuregulin-1 EGF-like domain. Briefly: small molecules binding NRG1 EGF domain – biochemical, small-molecule microarray, 635 nm fluorescence, primary screen (AID 1081).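 Also: binding of the protein to compounds printed on small-molecule microarray slides.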 The note with it: higher = more signal.
The nature of test [8]: FRG1 expression reporter modulators in myotubes – cell-based, C2C12 myotubes, firefly/Renilla luciferase, luminescence, FRG1 inhibition for FSHD, primary screen (AID 1084). The note with it: FRG1 promoter luciferase, higher = more signal, called active from +8 up or from −8 down.
Test [9] can be described thus: small molecules captured by biotinylated probe aFST – biochemical, small-molecule microarray, fluorescence 635/667, stem cell growth factor project, primary screen (AID 1086).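 Also: score merges 667 nm fluorescence with signal-to-noise of each printed compound spot.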 Particulars: higher = more signal.
A short description of test [10]: binders of probe aHhip on microarray, primary screen, stem cell growth factor project, biochemical, small-molecule microarray, fluorescence 635/667 (AID 1087).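 Also: score merges spot fluorescence at 667nm with spot signal to noise ratio.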 The note with it: higher = more signal.
For test [11], the system named is PRMT1 (protein arginine N-methyltransferase 1). Kind of test: small molecules binding arginine methyltransferase PRMT1 – biochemical, small-molecule microarray, 635 nm fluorescence, primary screen (AID 1088).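 Also: binding of Prmt1 protein to compounds spotted on small-molecule microarray slides.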 The note with it: higher = more signal.
Test [12] is described as follows: growth effects on S. cerevisiae YJM789 – YJM789 clinical isolate, OD600, 24 h, basal, primary screen (AID 1089).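 Also: growth of clinical yeast isolate S. cerevisiae YJM 789 seeded 1000 cells per well; test concentration not given here.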 Particulars: higher = more signal, called active from +8 up or from −8 down.
Test [13] is described as follows: S. pombe growth modifiers, basal conditions – strain 972, OD600, 24 h, no modulator, primary screen (AID 1090).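 Also: basal condition with compound alone and no growth modifier present; test concentration not given here.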 The note with it: S. pombe 972 growth, higher = more signal, called active from +8 up or from −8 down.
The nature of test [14]: budding yeast growth modifiers under rapamycin – strain BY4716, OD600, 96 h, primary screen (AID 1091). Also: test concentration not given here. Particulars: S. cerevisiae BY4716 + rapamycin, higher = more signal, called active from +8 up or from −8 down.
Test [15] concerns the target Torsin-1A-interacting protein 2 (Homo sapiens) (UniProt Q8NFQ8). Kind of test: small molecules binding lysate-expressed LULL1 – cell lysate, human LULL1 lysate, 635/667 nm fluorescence, primary screen (AID 1092).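 Also: probe is lysate of COS7 cells overexpressing human LULL1; score merges per-feature 667 nm fluorescence with signal-to-noise.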 The note with it: small-molecule microarray, hLULL1 lysate binding, 635 nm fluorescence; higher = more signal.
A short description of test [16]: optical density change of DRC41 E. coli – strain DRC41, OD650, 24 h, E. coli filamentation project, primary screen (AID 1093).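 Also: MC1000 strain lacking acrAB efflux and sulA so SOS filamentation is blocked; test concentration not given here.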 Particulars: E. coli DRC41 growth, higher = more signal, called active from +8 up or from −8 down.
Test [17] in a line: probe aLefty2 binding to arrayed compounds – biochemical, biotinylated probe, 635/667 nm fluorescence, primary screen (AID 1094).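 Also: score merges spot fluorescence near 667 nm with spot signal-to-noise ratio.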 The note with it: small-molecule microarray, higher = more signal.
In test [18] the test system is Noggin (protein binding on small-molecule microarray). Kind of test: small molecules binding Noggin protein – biochemical, 635/667 nm fluorescence, primary screen (AID 1095).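 Also: score merges 667 nm feature fluorescence with signal to noise over triplicate slides.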 The note with it: 635 nm fluorescence, higher = more signal.
The target of test [19] is Neurogenic locus notch homolog protein 3 (Homo sapiens) (UniProt Q9UM47). Kind of test: small molecules binding NOTCH3 protein – biochemical, 635/667 nm fluorescence, primary screen (AID 1096). The note with it: small-molecule microarray, 635 nm fluorescence, higher = more signal.
A short description of test [20]: probe aEGFR binding to arrayed compounds – biochemical, biotinylated probe, 635/667 nm fluorescence, primary screen (AID 1097).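 Also: probe is a biotinylated anti-EGFR antibody binding compounds printed on slides; score combines fluorescence near 667 nm and signal to noise of each spot.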 The note with it: small-molecule microarray, higher = more signal.

Activity calls are given as the source filed them.

Chain of Neurogenic locus notch homolog protein 2 (Homo sapiens) (Q04721 whole entry, looked up, canonical isoform): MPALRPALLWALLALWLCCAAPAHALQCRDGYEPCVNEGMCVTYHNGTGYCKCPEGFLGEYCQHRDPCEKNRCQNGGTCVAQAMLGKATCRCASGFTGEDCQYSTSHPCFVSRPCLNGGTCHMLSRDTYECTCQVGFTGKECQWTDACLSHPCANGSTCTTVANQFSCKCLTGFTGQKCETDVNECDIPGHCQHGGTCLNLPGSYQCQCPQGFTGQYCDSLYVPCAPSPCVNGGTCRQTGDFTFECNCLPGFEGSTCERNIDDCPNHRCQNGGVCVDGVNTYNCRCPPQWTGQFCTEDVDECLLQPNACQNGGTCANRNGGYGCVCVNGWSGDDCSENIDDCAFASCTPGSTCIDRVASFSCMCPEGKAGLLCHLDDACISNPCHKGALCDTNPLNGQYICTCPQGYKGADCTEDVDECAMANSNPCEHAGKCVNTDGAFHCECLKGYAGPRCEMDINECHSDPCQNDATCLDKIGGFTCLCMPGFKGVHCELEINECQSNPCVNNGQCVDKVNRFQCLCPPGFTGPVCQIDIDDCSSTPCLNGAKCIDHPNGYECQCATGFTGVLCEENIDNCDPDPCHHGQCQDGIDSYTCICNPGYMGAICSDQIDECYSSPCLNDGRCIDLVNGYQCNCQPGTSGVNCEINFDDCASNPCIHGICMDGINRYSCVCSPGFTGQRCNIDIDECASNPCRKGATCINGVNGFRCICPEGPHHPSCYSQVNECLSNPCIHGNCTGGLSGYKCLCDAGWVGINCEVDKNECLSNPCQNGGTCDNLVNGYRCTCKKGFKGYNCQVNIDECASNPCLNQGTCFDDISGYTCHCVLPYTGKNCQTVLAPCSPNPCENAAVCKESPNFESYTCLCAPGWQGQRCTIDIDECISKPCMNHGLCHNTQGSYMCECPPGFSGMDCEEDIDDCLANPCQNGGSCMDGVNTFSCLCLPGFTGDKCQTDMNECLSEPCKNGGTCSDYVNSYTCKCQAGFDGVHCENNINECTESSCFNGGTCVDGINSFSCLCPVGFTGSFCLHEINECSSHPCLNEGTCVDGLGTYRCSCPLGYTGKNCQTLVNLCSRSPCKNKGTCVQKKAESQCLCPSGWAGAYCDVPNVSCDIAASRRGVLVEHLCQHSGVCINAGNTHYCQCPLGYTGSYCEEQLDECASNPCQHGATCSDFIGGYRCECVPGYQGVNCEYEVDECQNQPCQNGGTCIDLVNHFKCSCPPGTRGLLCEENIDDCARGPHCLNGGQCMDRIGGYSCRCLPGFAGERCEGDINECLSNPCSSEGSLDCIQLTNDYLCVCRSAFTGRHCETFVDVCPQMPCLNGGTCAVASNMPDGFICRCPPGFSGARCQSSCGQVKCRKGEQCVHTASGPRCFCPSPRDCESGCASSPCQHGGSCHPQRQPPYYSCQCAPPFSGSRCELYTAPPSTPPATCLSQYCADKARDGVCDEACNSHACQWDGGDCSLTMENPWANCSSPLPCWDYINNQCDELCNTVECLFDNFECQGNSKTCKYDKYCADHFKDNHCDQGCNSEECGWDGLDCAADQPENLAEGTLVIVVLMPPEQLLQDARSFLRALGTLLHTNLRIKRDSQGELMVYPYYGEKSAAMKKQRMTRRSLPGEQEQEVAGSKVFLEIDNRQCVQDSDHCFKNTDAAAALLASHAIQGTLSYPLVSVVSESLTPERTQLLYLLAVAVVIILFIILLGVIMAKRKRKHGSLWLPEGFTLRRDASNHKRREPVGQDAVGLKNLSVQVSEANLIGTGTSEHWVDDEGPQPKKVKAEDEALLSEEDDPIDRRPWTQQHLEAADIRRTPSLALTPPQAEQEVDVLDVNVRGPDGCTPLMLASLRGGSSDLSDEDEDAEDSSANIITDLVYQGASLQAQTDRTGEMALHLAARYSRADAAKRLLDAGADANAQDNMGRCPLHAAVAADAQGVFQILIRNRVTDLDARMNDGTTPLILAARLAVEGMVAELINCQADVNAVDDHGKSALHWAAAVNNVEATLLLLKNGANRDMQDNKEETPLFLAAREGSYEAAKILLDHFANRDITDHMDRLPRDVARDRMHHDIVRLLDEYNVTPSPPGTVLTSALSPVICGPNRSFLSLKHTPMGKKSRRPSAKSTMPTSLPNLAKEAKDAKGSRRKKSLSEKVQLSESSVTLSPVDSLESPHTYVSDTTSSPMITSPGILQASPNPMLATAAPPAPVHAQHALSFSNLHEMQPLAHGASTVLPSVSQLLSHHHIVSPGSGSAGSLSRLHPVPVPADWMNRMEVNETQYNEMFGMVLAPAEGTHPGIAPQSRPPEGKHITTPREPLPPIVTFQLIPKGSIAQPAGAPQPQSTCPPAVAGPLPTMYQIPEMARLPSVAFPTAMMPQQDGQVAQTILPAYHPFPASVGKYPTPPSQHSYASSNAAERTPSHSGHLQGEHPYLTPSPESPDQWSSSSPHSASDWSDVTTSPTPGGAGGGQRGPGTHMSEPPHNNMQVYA
Chain of Torsin-1A-interacting protein 2 (Homo sapiens) (Q8NFQ8 whole entry, looked up): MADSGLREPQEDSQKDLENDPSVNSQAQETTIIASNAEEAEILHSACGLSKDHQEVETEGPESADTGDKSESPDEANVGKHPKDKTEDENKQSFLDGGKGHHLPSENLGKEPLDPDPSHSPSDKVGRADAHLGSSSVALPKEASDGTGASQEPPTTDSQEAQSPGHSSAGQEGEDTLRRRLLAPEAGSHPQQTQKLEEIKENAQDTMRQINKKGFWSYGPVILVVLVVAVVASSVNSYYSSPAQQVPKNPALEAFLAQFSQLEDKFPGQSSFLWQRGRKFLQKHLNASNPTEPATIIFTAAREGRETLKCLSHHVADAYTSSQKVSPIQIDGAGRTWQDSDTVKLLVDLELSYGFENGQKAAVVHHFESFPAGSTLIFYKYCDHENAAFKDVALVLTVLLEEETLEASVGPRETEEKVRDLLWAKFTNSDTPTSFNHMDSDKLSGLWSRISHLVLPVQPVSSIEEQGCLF
Chain of Pro-neuregulin-1, membrane-bound isoform (Homo sapiens) (Q02297 whole entry, looked up, the tested form may be a part, canonical isoform): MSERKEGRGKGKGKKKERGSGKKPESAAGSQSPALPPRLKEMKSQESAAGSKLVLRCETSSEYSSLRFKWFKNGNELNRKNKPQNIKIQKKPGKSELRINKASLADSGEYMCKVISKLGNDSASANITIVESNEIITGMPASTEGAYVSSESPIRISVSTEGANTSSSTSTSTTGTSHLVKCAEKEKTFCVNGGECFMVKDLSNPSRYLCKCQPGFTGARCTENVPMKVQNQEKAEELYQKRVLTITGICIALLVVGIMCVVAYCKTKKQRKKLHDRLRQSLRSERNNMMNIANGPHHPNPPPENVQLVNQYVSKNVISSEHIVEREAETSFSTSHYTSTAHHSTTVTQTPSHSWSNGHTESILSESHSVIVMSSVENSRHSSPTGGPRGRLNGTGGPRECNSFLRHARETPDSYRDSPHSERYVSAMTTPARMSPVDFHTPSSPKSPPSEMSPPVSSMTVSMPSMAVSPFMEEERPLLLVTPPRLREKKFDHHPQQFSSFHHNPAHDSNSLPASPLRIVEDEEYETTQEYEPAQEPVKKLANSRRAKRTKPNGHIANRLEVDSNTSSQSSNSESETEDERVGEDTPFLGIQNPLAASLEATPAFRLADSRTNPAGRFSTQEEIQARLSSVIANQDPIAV

For the compound `CCCCC=C[C@@H](NC(=O)c1ccc(C(F)(F)F)cc1)c1ccccc1`, the composite z-score in test [1] was 0.385; in [2], 0.0374; in test [3], -0.0583; in test [4], -0.0239; in test [5], -0.955; in [6], 0.297. For the same compound, the composite z-score was -0.444 in [7]; -0.392 in test [9]; 0.449 in test [10]; -0.461 in [11]; 0.748 in [15]; -0.0285 in test [17]. Besides, the composite z-score was -0.905 in test [18], -0.76 in test [19] and -0.566 in [20]. Further, the z-score is 1.02 (inactive) in test [8]; -0.27 (inactive) in [12]; -8.36 (active) in [13]; -1.79 (inactive) in test [14]; -1.07 (inactive) in [16].
With `O=C1C2C=CC(C(O)C(c3ccccc3)c3ccccc3)N(Nc3ccccc3)C2C(=O)N1c1ccccc1` (stereo not given), the composite z-score came out at 0.35 in test [1]; 0.0239 in [2]; 0.128 in [3]; 0.244 in test [4]; 1.63 in [5]; 1.66 in [6]. In addition, the composite z-score in [7] is 1.17; in test [9] it was 1.01; in test [10] it was -0.318; in [11] it was 1.55; in [15] it was 3.23; in test [17], 0.0731. In addition, the composite z-score turned out to be 0.351 in test [18], 1.03 in test [19] and 0.056 in test [20]. Also, the z-score in [8] was -0.996 (inactive); in test [12], 0.838 (inactive); in test [13], 0.0855 (inactive); in [14], 0.281 (inactive); in test [16], -1.15 (inactive).
As for `C=CCC(OC(C)=O)[C@@H]1[C@@H](N(Cc2ccc(-c3ccccc3)cc2)C(=O)c2ccc(-c3ccccc3)cc2)c2cc(OCCCO)ccc2N1C(=O)c1ccc2ccccc2n1` (stereo not given in full), the composite z-score in test [1] was 0.0997; in test [2], 0.185; in test [3], -0.0945; in [4], 0.0767; in test [5], -0.332; in test [6], 0.211. Besides, the composite z-score in test [7] was -0.359; in [9], 0.212; in test [10], 0.347; in test [11] it was 0.474; in test [15], 0.183; in test [17], 0.121. Moreover, the figures for the composite z-score in test [18], in test [19] and in test [20] were 0.408, 0.361 and -0.0494, respectively. The z-score in test [8] is -0.0161 (inactive); in [12], -0.755 (inactive); in test [13] it was -0.638 (inactive); in test [14] it was -0.0474 (inactive); in test [16], 0.853 (inactive).
Regarding `C=C(COC)/C(=C/C[C@H](OC(=O)c1ccncc1)c1ccc(OCCO)cc1)c1cc(C(=O)OC)ccc1OC`, the composite z-score is -0.139 in test [1]; -0.0024 in test [2]; 0.0436 in [3]; 1.08 in [4]; 0.0841 in test [5]; 0.358 in [6]. For the same compound, the composite z-score in [7] was 1.03; in test [9] it was 1.42; in [10] it was 0.113; in test [11], 1.41; in test [15] it was 2.28; in test [17], -0.0337. Further, the composite z-score is 1.01 in test [18], 1.1 in test [19] and -0.0828 in test [20]. The z-score is -0.992 (inactive) in [8]; -0.823 (inactive) in [12]; -1.2 (inactive) in test [13]; -0.649 (inactive) in test [14]; 1.59 (inactive) in [16].
